The values below come from publication PMC12820563, “FoxP3 forms a head-to-head dimer in vivo and stabilizes its multimerization on adjacent microsatellites”.

Over roughly 16,000 sequences, “rpm ratio (pull-down/input)” has its median near 0.5; the highest 2% begin near 5.5. The entries come from a sample that favours the highest values as a whole.

The assay has as its target T1, MBP-FoxP3dN (Mus musculus, UniProt Q99JB6 188-423).
T1 sequence: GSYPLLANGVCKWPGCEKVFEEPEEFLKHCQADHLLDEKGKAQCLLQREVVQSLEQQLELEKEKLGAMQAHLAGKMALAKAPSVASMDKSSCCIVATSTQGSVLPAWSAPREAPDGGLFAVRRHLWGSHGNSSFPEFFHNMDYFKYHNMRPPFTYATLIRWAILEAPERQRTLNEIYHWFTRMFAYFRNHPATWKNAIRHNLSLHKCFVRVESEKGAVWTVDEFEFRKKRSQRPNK
The experiment in a line: PD-seq (MBP pull-down with sequencing); 20 mM Tris-HCl pH 7.5, 100 mM NaCl, 1.5 mM MgCl2, 0.4 uM protein, 0.1 uM dsDNA library, 30 min, room temperature, amylose pull-down; high values mean tight binding. To be noted: protein: recombinant; tags: His6-MBP; chain copies: 2; dsDNA, one strand shown. In a few lines:
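Binding is given as reads-per-million enrichment, pull-down over input, with replicates pooled. The bait was an N-terminus-lacking mouse FoxP3 or FoxP1 fragment with a His6-MBP tag, expressed in E. coli and used at 0.4 µM with 0.1 µM Klenow-filled degenerate double-stranded DNA library for 30 min at room temperature in Tris pH 7.5 buffer with NaCl and MgCl2. Amylose resin pull-down with three washes was followed by proteinase K release, PCR barcoding and Illumina sequencing.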
Regarding “GATGATTGTTCTCCCAGCTGATGAATTTACGCACTCGAGTAAACAAATTTTCCTAATCTTTCTGTTCAAGCGCCATCTAC”, the binding signal is 0.784 RPM ratio (pull-down/input).
The same measure for “GATGATTGTTCTCCCAGCTGATGAATTTCTTTGGTCGAGTAAACAAATTTTCCTAATCTTTCTGTTCAAGCGCCATCTAC”: 1.03 RPM ratio (pull-down/input); for “GATGATTGTTCTCCCAGCTGATGAATTCGCCCACTCGAGTAAACAAATTTTCCTAATCTTTCTGTTCAAGCGCCATCTAC”: 0.406 RPM ratio (pull-down/input); for “GATGATTGTTCTCCCAGCTGATGAATTCAGATGTTCGAGTAAACAAATTTTCCTAATCTTTCTGTTCAAGCGCCATCTAC”: 1.06 RPM ratio (pull-down/input).
Turning to “GATGATTGTTCTCCCAGCTGATGAATTTGTTGCATCGAGTAAACAAATTTTCCTAATCTTTCTGTTCAAGCGCCATCTAC”, the binding signal was 7.07 RPM ratio (pull-down/input).
With “GATGATTGTTCTCCCAGCTGATGAATTGCGGACATCGAGTAAACAAATTTTCCTAATCTTTCTGTTCAAGCGCCATCTAC” the figure was 0.781 RPM ratio (pull-down/input); with “GATGATTGTTCTCCCAGCTGATGAATTGGATCGTTCGAGTAAACAAATTTTCCTAATCTTTCTGTTCAAGCGCCATCTAC”, 0.402 RPM ratio (pull-down/input); with “GATGATTGTTCTCCCAGCTGATGAATTAGGTTGGTCGAGTAAACAAATTTTCCTAATCTTTCTGTTCAAGCGCCATCTAC”, 1.62 RPM ratio (pull-down/input).
As to “GATGATTGTTCTCCCAGCTGATGAATTCCACCCGTCGAGTAAACAAATTTTCCTAATCTTTCTGTTCAAGCGCCATCTAC”, the binding signal is 0.242 RPM ratio (pull-down/input).
For the sequence “GATGATTGTTCTCCCAGCTGATGAATTTTGTATCTCGAGTAAACAAATTTTCCTAATCTTTCTGTTCAAGCGCCATCTAC”, the binding signal was 5.89 RPM ratio (pull-down/input).
Turning to “GATGATTGTTCTCCCAGCTGATGAATTTGTTTCGTCGAGTAAACAAATTTTCCTAATCTTTCTGTTCAAGCGCCATCTAC”, the binding signal is 5.96 RPM ratio (pull-down/input).
With “GATGATTGTTCTCCCAGCTGATGAATTGTTTTTCTCGAGTAAACAAATTTTCCTAATCTTTCTGTTCAAGCGCCATCTAC” the figure was 4.35 RPM ratio (pull-down/input); with “GATGATTGTTCTCCCAGCTGATGAATTTTGCGGATCGAGTAAACAAATTTTCCTAATCTTTCTGTTCAAGCGCCATCTAC”, 0.597 RPM ratio (pull-down/input); with “GATGATTGTTCTCCCAGCTGATGAATTAGAATAGTCGAGTAAACAAATTTTCCTAATCTTTCTGTTCAAGCGCCATCTAC”, 0.342 RPM ratio (pull-down/input).
The same measure for “GATGATTGTTCTCCCAGCTGATGAATTGGCATTCTCGAGTAAACAAATTTTCCTAATCTTTCTGTTCAAGCGCCATCTAC”: 3.49 RPM ratio (pull-down/input); for “GATGATTGTTCTCCCAGCTGATGAATTTGCTGTTTCGAGTAAACAAATTTTCCTAATCTTTCTGTTCAAGCGCCATCTAC”: 6.28 RPM ratio (pull-down/input).
For the sequence “GATGATTGTTCTCCCAGCTGATGAATTTGCTGTCTCGAGTAAACAAATTTTCCTAATCTTTCTGTTCAAGCGCCATCTAC”, the binding signal is 6.16 RPM ratio (pull-down/input).
The same measure for “GATGATTGTTCTCCCAGCTGATGAATTTCCCATGTCGAGTAAACAAATTTTCCTAATCTTTCTGTTCAAGCGCCATCTAC”: 0.287 RPM ratio (pull-down/input); for “GATGATTGTTCTCCCAGCTGATGAATTACAAGCTTCGAGTAAACAAATTTTCCTAATCTTTCTGTTCAAGCGCCATCTAC”: 0.518 RPM ratio (pull-down/input); for “GATGATTGTTCTCCCAGCTGATGAATTTACGTCGTCGAGTAAACAAATTTTCCTAATCTTTCTGTTCAAGCGCCATCTAC”: 0.839 RPM ratio (pull-down/input).
The same measure for “GATGATTGTTCTCCCAGCTGATGAATTTTTGCTGTCGAGTAAACAAATTTTCCTAATCTTTCTGTTCAAGCGCCATCTAC”: 0.548 RPM ratio (pull-down/input); for “GATGATTGTTCTCCCAGCTGATGAATTCTGCCTCTCGAGTAAACAAATTTTCCTAATCTTTCTGTTCAAGCGCCATCTAC”: 5.87 RPM ratio (pull-down/input).
With “GATGATTGTTCTCCCAGCTGATGAATTGTGATTGTCGAGTAAACAAATTTTCCTAATCTTTCTGTTCAAGCGCCATCTAC” the figure was 4.91 RPM ratio (pull-down/input).
“GATGATTGTTCTCCCAGCTGATGAATTGGTTTCCTCGAGTAAACAAATTTTCCTAATCTTTCTGTTCAAGCGCCATCTAC”: the binding signal was 1.54 RPM ratio (pull-down/input).
The same measure for “GATGATTGTTCTCCCAGCTGATGAATTTTTTCAATCGAGTAAACAAATTTTCCTAATCTTTCTGTTCAAGCGCCATCTAC”: 0.247 RPM ratio (pull-down/input).
With “GATGATTGTTCTCCCAGCTGATGAATTTGTTTCCTCGAGTAAACAAATTTTCCTAATCTTTCTGTTCAAGCGCCATCTAC”, the binding signal was 5.92 RPM ratio (pull-down/input).
The same measure for “GATGATTGTTCTCCCAGCTGATGAATTTTTTTATTCGAGTAAACAAATTTTCCTAATCTTTCTGTTCAAGCGCCATCTAC”: 0.313 RPM ratio (pull-down/input).
The same measure for “GATGATTGTTCTCCCAGCTGATGAATTTTGTATTTCGAGTAAACAAATTTTCCTAATCTTTCTGTTCAAGCGCCATCTAC”: 5.33 RPM ratio (pull-down/input); for “GATGATTGTTCTCCCAGCTGATGAATTGGGAATTTCGAGTAAACAAATTTTCCTAATCTTTCTGTTCAAGCGCCATCTAC”: 1.3 RPM ratio (pull-down/input); for “GATGATTGTTCTCCCAGCTGATGAATTGTCATCCTCGAGTAAACAAATTTTCCTAATCTTTCTGTTCAAGCGCCATCTAC”: 0.941 RPM ratio (pull-down/input).
As for “GATGATTGTTCTCCCAGCTGATGAATTTACAGGCTCGAGTAAACAAATTTTCCTAATCTTTCTGTTCAAGCGCCATCTAC”, the binding signal is 0.441 RPM ratio (pull-down/input).
With “GATGATTGTTCTCCCAGCTGATGAATTCGATGCATCGAGTAAACAAATTTTCCTAATCTTTCTGTTCAAGCGCCATCTAC” the figure was 1.84 RPM ratio (pull-down/input); with “GATGATTGTTCTCCCAGCTGATGAATTCTATGTGTCGAGTAAACAAATTTTCCTAATCTTTCTGTTCAAGCGCCATCTAC”, 1.96 RPM ratio (pull-down/input).
